Results taken from PubChem BioAssay AID1159580 (chemical genetic matrix, 2015).
Screen size: about 5,500 compounds; about 2,000 (36%) were called active. Not shown: some 18% with an inconclusive outcome. The list shows a part of the results. Unmarked numbers belong to inactive results. Rule as the data show it: active = normalized growth mostly below about 0.91 (no sharp cut-off); inconclusive = no clear call, values can overlap the other calls; inactive = mostly above about 0.92.

Test: chemical genetic growth profiling, strain panel (AID 1159580);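 also: tested at 20 µM; growth read once vehicle control cultures reached saturation at 30 °C; 1 = growth at the plate median or of vehicle wells; lower values mean less growth of the strain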
Conditions: S. cerevisiae deletion strains, growth OD
[1] = locus YDL101C, strain DUN1, active compounds read low
[2] = locus YHR030C, strain SLT2, active compounds read low

Cc1onc(-c2ccc(Cl)cc2)c1-c1ccnn1C(=O)NC(C)C
normalized growth (locus YAL013W, strain DEP1, active compounds read low): 0.966
normalized growth (locus YBR229C, strain ROT2, active compounds read low): 0.932
normalized growth (locus YCL061C, strain MRC1, active compounds read low): 0.963
normalized growth [1]: 0.974
normalized growth (locus YDR150W, strain NUM1, active compounds read low): 0.96
normalized growth (locus YEL061C, strain CIN8, active compounds read low): 0.94
normalized growth (locus YGR078C, strain PAC10, active compounds read low): 0.92 (active)
normalized growth [2]: 0.918
normalized growth (locus YHR087W, strain rtc3, active compounds read low): 0.906 (active)
normalized growth (locus YJR043C, strain POL32, active compounds read low): 0.949
normalized growth (locus YJR075W, strain HOC1, active compounds read low): 0.73 (active)
normalized growth (locus YKL190W, strain CNB1, active compounds read low): 0.906 (active)
normalized growth (locus YLR039C, strain RIC1, active compounds read low): 0.989
normalized growth (locus YLR058C, strain SHM2 (second series), active compounds read low): 0.92 (active)
normalized growth (locus YLR085C, strain ARP6, active compounds read low): 0.591 (active)
normalized growth (locus YLR262C, strain YPT6, active compounds read low): 1.02
normalized growth (locus YML094W, strain GIM5, active compounds read low): 0.964
normalized growth (locus YMR219W, strain ESC1, active compounds read low): 0.933 (active)
normalized growth (locus YMR263W, strain SAP30, active compounds read low): 0.951
normalized growth (locus YNL153C, strain GIM3, active compounds read low): 0.964
normalized growth (locus YNL298W, strain CLA4 (second series), active compounds read low): 0.836 (active)
normalized growth (locus YNL322C, strain KRE1, active compounds read low): 0.921 (active)
normalized growth (locus YNR030W, strain Alg12, active compounds read low): 0.804 (active)
normalized growth (locus YPL055C, strain LGE1, active compounds read low): 0.835
normalized growth (locus YPL241C, strain CIN2, active compounds read low): 0.789 (active)
normalized growth (locus YPR135W, strain CTF4, active compounds read low): 0.71

Cc1cc(Cl)ccc1NNC(=O)c1sccc1Cl
normalized growth (locus YAR019C, strain CDC15, active compounds read low): 0.892
normalized growth (locus YBL105C, strain PKC1, active compounds read low): 0.912
normalized growth (locus YBR135W, strain CKS1, active compounds read low): 0.908
normalized growth (locus YBR136W, strain MEC1, active compounds read low): 0.9
normalized growth (locus YBR160W, strain CDC28, active compounds read low): 0.913
normalized growth (locus YDL017W, strain CDC7, active compounds read low): 0.915
normalized growth (locus YDL028C, strain MPS1, active compounds read low): 0.912
normalized growth [1]: 0.907 (active)
normalized growth (locus YDL108W, strain KIN28, active compounds read low): 0.907
normalized growth (locus YDL132W, strain cdc53, active compounds read low): 0.928
normalized growth (locus YDL214C, strain PRR2, active compounds read low): 0.869
normalized growth (locus YDR052C, strain DBF4, active compounds read low): 0.898 (active)
normalized growth (locus YDR054C, strain cdc34, active compounds read low): 0.882
normalized growth (locus YDR226W, strain ADK1, active compounds read low): 0.894 (active)
normalized growth (locus YDR477W, strain SNF1, active compounds read low): 0.861
normalized growth (locus YER123W, strain YCK3, active compounds read low): 0.787
normalized growth (locus YER133W, strain GLC7, active compounds read low): 0.794
normalized growth (locus YFL009W, strain cdc4, active compounds read low): 0.893
normalized growth (locus YFL029C, strain CAK1, active compounds read low): 0.883
normalized growth (locus YFR003C, strain YPI1, active compounds read low): 0.911
normalized growth (locus YFR019W, strain FAB1, active compounds read low): 0.907
normalized growth (locus YFR028C, strain CDC14, active compounds read low): 0.894
normalized growth (locus YGR040W, strain KSS1, active compounds read low): 0.861
normalized growth (locus YGR052W, strain FMP48, active compounds read low): 0.861
normalized growth (locus YGR092W, strain DBF2, active compounds read low): 0.7
normalized growth [2]: 0.152 (active)
normalized growth (locus YHR079C, strain IRE1, active compounds read low): 0.859
normalized growth (locus YHR082C, strain KSP1, active compounds read low): 0.884
normalized growth (locus YHR205W, strain SCH9, active compounds read low): 0.878
normalized growth (locus YIL147C, strain SLN1, active compounds read low): 0.913
normalized growth (locus YJL095W, strain BCK1, active compounds read low): 0.194 (active)
normalized growth (locus YJL128C, strain PBS2, active compounds read low): 0.89
normalized growth (locus YJL157C, strain FAR1, active compounds read low): 0.864
normalized growth (locus YJR016C, strain ILV3, active compounds read low): 0.898 (active)
normalized growth (locus YJR066W, strain TOR1 (second series), active compounds read low): 0.874
normalized growth (locus YJR066W, strain TOR1, active compounds read low): 0.835
normalized growth (locus YKL048C, strain ELM1, active compounds read low): 0.872
normalized growth (locus YKL067W, strain YNK1, active compounds read low): 0.861
normalized growth (locus YKL101W, strain HSL1, active compounds read low): 0.917
normalized growth (locus YKL193C, strain SDS22, active compounds read low): 0.893
normalized growth (locus YKL203C, strain TOR2, active compounds read low): 0.912
normalized growth (locus YLR113W, strain HOG1, active compounds read low): 0.779 (active)
normalized growth (locus YLR133W, strain CKI1, active compounds read low): 0.878
normalized growth (locus YLR403W, strain SFP1, active compounds read low): 0.831
normalized growth (locus YML070W, strain DAK1, active compounds read low): 0.836
normalized growth (locus YMR001C, strain CDC5, active compounds read low): 0.894
normalized growth (locus YMR205C, strain PFK2 (second series), active compounds read low): 0.844
normalized growth (locus YMR277W, strain FCP1, active compounds read low): 0.905
normalized growth (locus YNL006W, strain LST8, active compounds read low): 0.898 (active)
normalized growth (locus YNL020C, strain ARK1, active compounds read low): 0.885
normalized growth (locus YNL161W, strain CBK1, active compounds read low): 0.89 (active)
normalized growth (locus YNL183C, strain NPR1, active compounds read low): 0.858
normalized growth (locus YNL207W, strain RIO2, active compounds read low): 0.9
normalized growth (locus YNL222W, strain SSU72, active compounds read low): 0.896
normalized growth (locus YNL307C, strain MCK1 (second series), active compounds read low): 0.811
normalized growth (locus YOL078W, strain AVO1, active compounds read low): 0.888
normalized growth (locus YOL136C, strain PFK27, active compounds read low): 0.84
normalized growth (locus YOR061W, strain CKA2, active compounds read low): 0.876
normalized growth (locus YOR119C, strain RIO1, active compounds read low): 0.91
normalized growth (locus YOR231W, strain MKK1, active compounds read low): 0.823
normalized growth (locus YOR329C, strain SCD5, active compounds read low): 0.909
normalized growth (locus YPL031C, strain PHO85, active compounds read low): 0.861
normalized growth (locus YPL153C, strain RAD53, active compounds read low): 0.803
normalized growth (locus YPL204W, strain HRR25, active compounds read low): 0.822
normalized growth (locus YPL209C, strain IPL1, active compounds read low): 0.899 (active)
normalized growth (locus YPL256C, strain CLN2, active compounds read low): 0.803 (active)
normalized growth (locus YPR025C, strain CCL1, active compounds read low): 0.902
normalized growth (locus YPR106W, strain ISR1, active compounds read low): 0.903
normalized growth (locus YPR111W, strain DBF20, active compounds read low): 0.882
normalized growth (strain NNK1, active compounds read low): 0.897
normalized growth (strain TSCII, active compounds read low): 0.878 (active)
